# Assay outcomes as filed in PubChem BioAssay.
# Sampled rows, rich in hits. Any-hit rate of the full collection: about 12%.
# BAZ2B inh = BAZ2B (human) inhibition | Q9UIF8 | AlphaScreen BAZ2B-H3K14Ac peptide displacement | Potency, µM (top dose mostly 114 µM), for inactives: top-dose activity change, negative = inhibition, actives largely listed as inhibitors | actives 4.4% (n = 360,000); further: on the % scale 0 is the no-effect control and ±100 the full control effect; nearly all actives have a fitted effect of over 60% in size
#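 Compounds, titrated to a top concentration of 110 uM, were incubated 30 min at room temperature with preformed BAZ2B/acetyl-K14 H3 peptide complex (50 nM each). Proximity signal was measured by AlphaScreen after 20 min with beads.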
# TDP1 inh = inhibitors of human tyrosyl-DNA phosphodiesterase TDP1; Q9NUW8; recombinant TDP1, AlphaScreen DNA substrate cleavage; AID 485290; Potency, µM (series often up to 130 µM), without a hit: at the highest dose activity change, negative = inhibition, hits mostly inhibitors; actives 0.28% (n = 350,000); further: on the % scale 0 is the no-effect control and ±100 the full control effect; nearly all actives have a fitted effect of over 40% in size
#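 Signal: AlphaScreen proximity between streptavidin donor and anti-FITC acceptor beads on intact substrate. Reaction: Tdp1 1 nM, substrate 15 nM final, 5 min RT after 15 min compound preincubation.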
# HP1b binding inh = blocks HP1-beta chromodomain binding to methylated histone tails; P83916; AlphaScreen HP1-beta / biotin-H3K9me3 peptide binding; Potency, µM (titrated, usually from 114 µM), inactives show top-dose activity change, negative = inhibition, hits mostly inhibitors; actives 0.56% (n = 390,000); further: nearly all actives have a fitted effect of over 70% in size
# Target sequence (P83916 whole entry, looked up): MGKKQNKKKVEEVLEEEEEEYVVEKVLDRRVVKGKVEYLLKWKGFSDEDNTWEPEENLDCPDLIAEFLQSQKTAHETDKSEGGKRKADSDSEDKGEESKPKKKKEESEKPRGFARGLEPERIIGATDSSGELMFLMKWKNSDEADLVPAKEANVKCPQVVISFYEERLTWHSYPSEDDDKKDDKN
#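 AlphaScreen: HP1-beta (50 nM) preformed 30 min with biotin-H3(1-18)K9me3 peptide (50 nM) in PBS pH 7.4, 0.01% Tween-20. Compound added for 30 min at RT, then streptavidin donor/nickel chelate acceptor beads (10 ug/mL) for 30 min.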
# Sfp PPTase inh = Sfp phosphopantetheinyl transferase inhibition; Potency, µM, without a hit: largest response in the series, negative = inhibition, most hits filed as inhibitors; Biochemical Sfp PPTase activity, qHTS; actives 3.5% (n = 310,000); AID 1490;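 further: the enzyme is Sfp with the accession as filed and its product quenches rhodamine fluorescence; 0% = enzyme reaction without inhibitor and -100% = no enzyme wells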
#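 After 15 min at room temperature with compound, 15 nM Sfp received 5 uM rhodamine-CoA plus 12.5 uM BHQ-2-ybbR (50 mM Hepes pH 7.6, 10 mM MgCl2). Rate came from the fluorescence difference over 30 min, ex 525/em 598 nm.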
# JMJD2A Tudor = blocks the human JMJD2A Tudor domain. O75164. AlphaScreen JMJD2A-Tudor / H3K4me3 peptide binding. Potency, µM (doses to about 114 µM), inactives show at the highest dose activity change, negative = inhibition, hits mostly inhibitors. actives 4.4% (n = 390,000). AID 504339; further: on the % scale 0 is the no-effect control and ±100 the full control effect; nearly all actives have a fitted effect of over 50% in size
# G9a block = inhibitors of human histone lysine methyltransferase G9a. Q96KQ7. G9a H3K9 monomethylation, AlphaScreen, 2 h. Potency, µM (doses to about 102 µM), without a hit: at the top dose activity, negative = inhibition, hits mostly inhibitors. actives 8.8% (n = 350,000). AID 504332; further: on the % scale 0 is the no-effect control and ±100 the full control effect; nearly all actives have a fitted effect of over 75% in size
# Target sequence (Q96KQ7 913-1193 limits assumed): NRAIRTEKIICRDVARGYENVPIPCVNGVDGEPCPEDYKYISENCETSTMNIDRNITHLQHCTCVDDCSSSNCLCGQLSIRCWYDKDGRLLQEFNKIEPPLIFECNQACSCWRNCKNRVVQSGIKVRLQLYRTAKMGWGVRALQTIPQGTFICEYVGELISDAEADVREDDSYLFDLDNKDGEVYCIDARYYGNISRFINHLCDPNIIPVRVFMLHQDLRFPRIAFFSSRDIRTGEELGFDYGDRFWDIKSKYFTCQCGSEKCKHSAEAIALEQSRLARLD
#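 G9a (20 nM) was preincubated 15 min with compound, then reacted 2 h at room temperature with 500 nM biotin-H3K9 peptide and 20 µM SAM. Monomethyl-H3K9 detected by AlphaScreen using anti-H3K9me1 antibody.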
# * marks the source's active call; other numbers are inactive results; ? = inconclusive; . = no result given; [ ] = another dose, or the depositor's remark. The call rests on the fitted dose curve; in most records, active means well fitted curve in the direction sought with a large enough effect; inconclusive means small, poorly fitted or top-dose-only effect, or another doubt; inactive means no such curve, though single readings can be large; an effect the other way counts as inactive or inconclusive. Potency means the concentration at half of the fitted maximal effect.
SMILES,BAZ2B inh,TDP1 inh,HP1b binding inh,Sfp PPTase inh,JMJD2A Tudor,G9a block
COc1ccc2nc3oc(C(=O)N4CCN(c5cccc(Cl)c5)CC4)cc3cc2c1,-17%,-5%,16%,11µM*,5%,?
COc1ccc(NC(=O)CN(c2cc(C)cc(C)c2)S(=O)(=O)c2c(C)n[nH]c2C)cc1,6%,1%,-9%,10%,50µM*,-16%
NNc1ncnc2c1cnn2-c1ccccc1,28µM*,10%,20%,?,50µM*,-49%[12.7 µM]
Cc1cc(OCC(O)CN2CCN(C)CC2)ccc1C(C)C (centres undefined),-2%,4%,12%,14%,-16%,89µM*
COC(=O)/C(=C\C=C\c1ccccc1)NC(=O)c1ccccc1,-4%,1%,-3%,-6%,25µM*,-15%
Cc1cc(=O)oc2c(C)c(OCC(=O)NCCCN3CCOCC3)ccc12,-5%,0%,31%,10%,-6%,.
Cc1ccccc1NC(=O)C1CCN(C(=O)N2CCOc3ccccc32)CC1,4%,.,40%,7%,-6%,2%
COc1cc(C(=O)NC(C(=O)Nc2cccc(C(C)=O)c2)C(C)C)cc(OC)c1OC (centres undefined),.,8%,-6%,22%,-14%[11.4 µM],-2%
CCC(C)N1CCN(S(=O)(=O)c2ccc(NC(C)=O)cc2)CC1 (centres undefined),56µM*,3%,?,-8%,22µM*,20µM*
O=C(NNC(=O)c1cc2cc(Br)ccc2oc1=O)c1ccc(O)cc1O,11µM*,25µM*,0%,-25%,?,-3%
COC(=O)[C@@]1(Cc2ccc(F)cc2)[C@H]2c3cc(C(=O)N(C)C)n(Cc4cccc5ccccc45)c3C[C@H]2CN1C(=O)c1ccccc1,.,17%,.,9%,.,.
Fc1ccccc1OCCn1c(=S)[nH]c2ccccc21,-37%,?,33%,-13%,?,7.1µM*
CN(C)c1ccc(C=NC(CO)C(O)c2ccc([N+](=O)[O-])cc2)cc1 (centres undefined),-14%,1%,6%,9%,-5%,13%
COc1ccc(OC)c(CN2CCC(C(=O)N(C)CCc3ccc(OC)c(OC)c3)CC2)c1,23%,0%,-22%,?,22µM*,.
O=C(O)C1CCC(=O)N1C(=O)OCc1ccccc1 (centres undefined),18%,1%,38%,11%,-1%,71µM*
CC1(c2ccccc2Cl)NC(=O)N(CC(=O)N2CCN(S(=O)(=O)c3ccccc3)CC2)C1=O (centres undefined),-22%,-1%,16%,.,2%,?
CC1CCCN(C(=O)C(=O)Nc2ccc3nc4n(c(=O)c3c2)CCCCC4)C1 (centres undefined),14%,.,32%,15%,1%,5%
Cc1ccc(-c2nc3ccccn3c2Nc2ccc3c(c2)OCCO3)o1,45µM*,15%,?,.,50µM*,13µM*
Cc1ccc(OCCC(=O)OCC(=O)Nc2ccc(N3CCOCC3)cc2)cc1,8%,.,12%,.,-14%,?
O=C(NN1C(=O)C2C3C=CC([C@@H]2C1=O)C31CC1)c1ccccc1 (some centres undefined),3%,.,48%,17%,-4%,21%
COc1ccc2[nH]c(C)c(CCNC(=S)Nc3cc(C)cc(C)c3)c2c1,28µM*,11%,?,16%,50µM*,15%
Cn1c(-c2ccc(=O)[nH]c2)nc2ccccc21,9%,-3%,27%,18µM*,-14%[11.4 µM],.
CCOc1ccc(-c2nc(C)c(C(C)=O)n2O)cc1,4%,5%,2%,18µM*,-19%,?
CCCCCCCC/C=C\CCCCCCCCOC[C@H](COP(=O)([O-])OCC[N+](C)(C)C)OC(C)=O,.,4%,.,6%,.,29%[59 µM]
